From PubChem BioAssay AID493169 (National Center for Advancing Translational Sciences (NCATS), 2011) come the findings set out here.

Results filed as inconclusive are left out. A call without a number means that no potency is given here. Calls of active or inactive are those of the source. Calls come from the whole dose curve; as a rule, active = well fitted inhibition curve with a large enough effect; inconclusive = small, poorly fitted or top-dose-only effect; inactive = flat fitted curve, though single readings scatter.
Potency is the fitted concentration of half-maximal effect.

This experiment can be described thus: CHOP2 Reporter Counterscreen Assay for Inhibitors of Ubiquitin-specific Protease USP2a.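 Note: activated enterokinase alone at 50 pM in a cell-free format rather than USP2a or CHOP2; nearly all actives have a fitted effect of over 55% in size.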 To be noted: purified enterokinase, fluorogenic substrate, 485/531 nm; series mostly up to 38.3 µM. Put shortly: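 Cell-free counterscreen with pre-activated enterokinase alone (50 pM final) in 20mM Tris-HCl pH 8.0, 2mM CaCl2, 2mM beta-mercaptoethanol, 0.05% CHAPS; compound preincubation 30 min RT, reporter substrate 25nM final, fluorescence read after 10 min (Ex 485/Em 531).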
(In general: The purpose of a counterscreen is to sort out artefacts and off-target activity.)
`CC(C)C(=O)N=c1sc2cc(F)cc(F)c2n1C`: the Potency result is “inactive”.

Consider `Cn1nc(CC(=O)NCc2ccc(F)cc2)c2ccccc2c1=O`, for which the Potency result was “inactive”.

As to `CCc1cc2c(=O)c(-n3cnc4ccccc43)coc2cc1O`, the Potency entry was “inactive”.

In the case of `Cc1ccc(C(=O)Oc2coc(CSc3nnc(NC(=O)c4cccs4)s3)cc2=O)cc1`, the Potency is 3.16 µM (active).

As for `C[C@@H]1CC[C@]2(C(=O)O)CC[C@]3(C)C(=CCC4[C@]56CC[C@@](O)(OC5)C(C)(C)C6CC[C@]43C)C2[C@H]1C` (stereo not given in full), the Potency entry was “inactive”.

In the case of `CC(C)Cn1c(SCC(N)=O)nnc1-c1cccc(S(=O)(=O)N2CCOCC2)c1`, the Potency result was “inactive”.

Take `CCOc1ccc(C=NNc2ccc(S(=O)(=O)Nc3ccccc3C(=O)O)cc2[N+](=O)[O-])cc1`: the Potency was 11.2 µM (active).

Take `O=C(O)CC1(CC(=O)Nc2ccc3ccccc3c2)CCCCC1`: the Potency result was “inactive”.

Regarding `Cc1ccc(CNC(=O)CCNS(=O)(=O)c2ccc(C)cc2)cc1`, the Potency result is “inactive”.

Regarding `CC[n+]1c(/C=C/N(C)c2ccccc2)n(-c2ccccc2)c2ccc(-c3nc4ccccc4s3)cc21`, the Potency was 10 µM (active).

Turning to `Cc1ccc(NC(=O)CSc2nc(O)cc(=O)n2-c2ccc(C)cc2)cc1`, the Potency entry is “inactive”.

`O=C(CN1C(=O)/C(=C2\SC(=S)N(CCS(=O)(=O)O)C2=O)c2ccccc21)Nc1cccc(Br)c1`: the Potency is 12.6 µM (active).

For `Cc1ccc(Cn2nnc3c(=O)[nH]c(C4CCN(S(=O)(=O)Cc5ccccc5)CC4)nc32)cc1`, the Potency result was “inactive”.

For `COc1cc(/C=C(/C(=O)c2cccs2)c2nc3ccccc3[nH]2)ccc1O`, the Potency result was “inactive”.

In the case of `O=C(CN1CCC(O)CC1)N1c2ccccc2C=Cc2ccccc21`, the Potency entry was “inactive”.

Turning to `N=c1sccn1CC(=O)Nc1ccc(S(=O)(=O)N2CCOCC2)cc1`, the Potency entry is “inactive”.

On to `CCCOc1ccc(/C=C2\SC(=S)N(CC3CCCO3)C2=O)cc1` (stereo not given), for which the Potency result was “inactive”.

Consider `O=C(COC(=O)c1cc(-c2ccc(Cl)s2)nc2ccccc12)NCc1ccco1`, for which the Potency is 10 µM (active).

Turning to `Cc1ccc(C(=O)N(C)CC(=O)Nc2cccc(C)c2C)o1`, the Potency entry was “inactive”.

`CCCCCCCCCCOC(=O)Cn1c(COc2ccc(OC)cc2)[n+](C)c2ccccc21`: the Potency is 10 µM (active).

For `Cc1ccc(NC(=O)CSc2nnc(COc3ccc(C#N)cc3)n2-c2ccccc2)cc1C`, the Potency result was “inactive”.

As to `CCC(C(=O)Nc1nnc(-c2ccco2)s1)c1ccccc1` (stereo not given), the Potency entry is “inactive”.

With `CC1CCCC(N2CCN(C(=O)c3cccc(F)c3)CC2)C1` (stereo not given), the Potency entry is “inactive”.

On to `CCn1c(=O)c(C(=O)Nc2ccccc2S(N)(=O)=O)c(O)c2ccccc21`, for which the Potency was 11.2 µM (active).

Consider `CNc1nc(OCCNC(=O)Nc2ccccc2)nc(N2CCOCC2)n1`, for which the Potency result is “inactive”.

Turning to `CN(C)CCCN1C(=O)C(=O)/C(=C(/O)c2ccncc2)C1c1cccnc1` (stereo not given), the Potency result is “inactive”.

In the case of `CCOC(=O)C(=O)Nc1nc(-c2ccc3c(c2)CCN3C(=O)C2CC2)c(C)s1`, the Potency entry is “inactive”.

Regarding `O=C(CN1CCOCC1)Nc1ccc(C2CCCCC2)cc1`, the Potency result was “inactive”.

For `COC(=O)c1cc2sc(Cl)cc2n1Cc1nc(-c2ccccc2)oc1C`, the Potency result is “inactive”.

As for `O=C(Nc1nc(-c2ccco2)c(-c2ccco2)s1)C1CC(=O)N(c2ccc3c(c2)OCCO3)C1` (stereo not given), the Potency is 4.47 µM (active).

As to `CCNc1sc(C(=O)c2cccs2)c(N)c1-c1nc2ccccc2s1`, the Potency entry was “inactive”.

As for `CN(C)c1cccc(C(=O)NNC(=O)C23CC4CC(CC(C4)C2)C3)c1`, the Potency result is “inactive”.

As to `O=C(c1ccco1)N1CCN(C(c2cccs2)c2sc3ncnn3c2O)CC1` (stereo not given), the Potency entry was “inactive”.

For the compound `Cc1ccc(C(=O)N/C(=C/c2cccs2)C(=O)NCc2ccco2)cc1`, the Potency result is “inactive”.

Regarding `Cc1ccc(N=C2NC(=O)/C(=C/C=C/c3ccco3)S2)cc1C`, the Potency is 8.91 µM (active).

Consider `Cc1c(NC(=O)c2ccc(COc3ccc4ccccc4c3)o2)c(=O)n(-c2ccccc2)n1C`, for which the Potency result is “inactive”.

For `CC(C(=O)Nc1ccc(C(=O)O)c(O)c1)N1C(=O)/C(=C\c2ccco2)SC1=S` (stereo not given), the Potency was 7.94 µM (active).

For `Cc1ccc([C@H]2C(C(=O)O)=CC[C@@H](c3ccc(Cl)cc3)N2S(=O)(=O)c2ccc(C)cc2)cc1`, the Potency entry is “inactive”.

Turning to `O=C(N/N=C/c1ccc(-c2ccc(Cl)c(C(=O)O)c2)o1)c1cc2c(ccc3ccccc32)o1`, the Potency is 11.2 µM (active).

`CCCCCCCCCCCCCCCCn1cc[n+](C)c1`: the Potency is 10 µM (active).
